This passage reports Potency and activation results from PubChem BioAssay (Tox21).

A short description of assay [1]: qHTS assay to identify small molecule antagonists of the glucocorticoid receptor (GR) signaling pathway - cell viability counter screen (AID 720693). Further: nearly all actives have a fitted effect of over 55% in size. Further: potency means the concentration at half of the fitted maximal effect.
The nature of assay [2]: qHTS assay for identifying genotoxic compounds that show differential cytotoxicity against isogenic chicken DT40 cell lines with known DNA damage response pathways - wild type cell line (AID 743012). Further: nearly all actives have a fitted effect of over 60% in size. Further: potency means the concentration at half of the fitted maximal effect. An outline of the steps:
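300 wt DT40 cells/well; cpd (DMSO) pintool-transferred after ~0.5 h at 37 C/5% CO2; 40 h incubation; CellTiter-Glo added, 30 min RT; luminescence read.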
(In general: qHTS replaces the single test concentration by a dilution series.)

A short description of assay [3]: qHTS assay to identify small molecule antagonists of the androgen receptor (AR) signaling pathway using the MDA cell line - cell viability counter screen (AID 743041; further: nearly all actives have a fitted effect of over 45% in size; further: potency means the concentration at half of the fitted maximal effect). The method in brief: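 Compound exposure lasted 16 h at 37C in MDA-kb2 AR-luc cells stimulated with R1881. Protease-based CellTiter-Fluor reagent was applied for the final 30 min and fluorescence measured.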

A short description of assay [4]: qHTS assay to identify small molecule antagonists of the thyroid receptor (TR) signaling pathway - cell viability counter screen (AID 743064). Further: nearly all actives have a fitted effect of over 50% in size. Further: potency means the concentration at half of the fitted maximal effect. The method in brief: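 Compounds were tested on GH3.TRE-Luc cells in the presence of T3 at 1 nM final. Following 23.5 h at 37 °C, cell viability was quantified by CellTiter-Fluor.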
Assay [5] can be described thus: qHTS assay to identify small molecule antagonists of the thyroid receptor (TR) signaling pathway (AID 743065). Further: nearly all actives have a fitted effect of over 55% in size. Further: potency means the concentration at half of the fitted maximal effect. An outline of the steps:
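GH3.TRE-Luc rat pituitary cells (two TREs driving luciferase) were dosed with compound, then stimulated with 1 nM T3 (final) for 23.5 h at 37 C. ONE-Glo luminescence was the read-out, with CellTiter-Fluor fluorescence as the cytotoxicity counter-screen.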

Assay [6] relates to thyroid hormone receptor (rat, GH3 cells). In words: qHTS assay to identify small molecule agonists of the thyroid receptor (TR) signaling pathway (AID 743066; calls by dose curve; further: on the % scale 0 is the no-effect control and ±100 the full control effect).
Assay [7] can be described thus: qHTS assay to identify small molecule antagonists of the estrogen receptor alpha (ER-alpha) signaling pathway - cell viability counter screen (AID 743074; calls by dose curve; further: nearly all actives have a fitted effect of over 45% in size; further: potency means the concentration at half of the fitted maximal effect).
For assay [8], the target named is Estrogen receptor (Homo sapiens) (UniProt P03372). The experiment in a line: qHTS assay to identify small molecule agonists of the estrogen receptor alpha (ER-alpha) signaling pathway using the BG1 cell line (AID 743079). Further: nearly all actives have a fitted effect of over 20% in size. Further: potency means the concentration at half of the fitted maximal effect. On activation: on the % scale 0 is the no-effect control and ±100 the full control effect. Particulars: BG1Luc4E2 cells, ERE-luciferase agonist, 22 h.
A further assay addresses Aromatase (Homo sapiens) (UniProt P11511). The experiment in a line: qHTS assay to identify aromatase inhibitors (AID 743083). Further: nearly all actives have a fitted effect of over 55% in size. Further: potency means the concentration at half of the fitted maximal effect.
Assay [9] is described as follows: qHTS assay for identifying genotoxic compounds that show differential cytotoxicity against isogenic chicken DT40 cell lines with known DNA damage response pathways - Rad54/Ku70 mutant cell line (AID 743015). Further: nearly all actives have a fitted effect of over 60% in size. Further: potency means the concentration at half of the fitted maximal effect.
The target in assay [10] is Estrogen receptor (Homo sapiens) (UniProt P03372). The experiment in a line: qHTS assay to identify small molecule antagonists of the estrogen receptor alpha (ER-alpha) signaling pathway (AID 743069; active means well fitted curve in the direction sought with a large enough effect in the signal ratio in the repeat runs, not every such curve was filed as active; inconclusive means weak or mixed curves, or effect the other way; inactive means no such curve, though single readings can be large or run the other way; the % refers to the signal ratio; further: potency means the concentration at half of the fitted maximal effect). The method in brief:
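In this cell-based reporter format, GripTite HEK293 cells harbouring ER-alpha-UAS-bla were grown overnight with 2% charcoal-stripped FBS, dosed with DMSO-dissolved compounds, then challenged with 17beta-estradiol. After 18 hr at 37C, beta-lactamase activity was detected by FRET fluorescence.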

For assay [11] the target is unchanged. The experiment in a line: qHTS assay to identify small molecule agonists of the estrogen receptor alpha (ER-alpha) signaling pathway (AID 743075; calls by dose curve; further: on the % scale 0 is the no-effect control and ±100 the full control effect). Particulars: HEK293 ER-alpha-UAS-bla, beta-lactamase FRET ratio, 18 h; activation: at 70.1 µM (top of the series).
A short description of assay [12]: qHTS assay to identify small molecule antagonists of the estrogen receptor alpha (ER-alpha) signaling pathway using the BG1 cell line (AID 743080; calls by dose curve;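 further: BG1 cells stimulated with 17beta-estradiol alongside compound; on the % scale 0 is the no-effect control and ±100 the full control effect; nearly all actives have a fitted effect of over 25% in size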). An outline of the steps: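 Quantitative HTS on the Tox21 10K library: BG1 cells with endogenous ER-alpha and ERE-luciferase reporter, 17beta-estradiol stimulation, 21.5 h compound exposure, luminescence endpoint with parallel fluorescence cytotoxicity counter-read.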

Assay [13] can be described thus: qHTS assay to identify small molecule antagonists of the estrogen receptor alpha (ER-alpha) signaling pathway using the BG1 cell line - cell viability counter screen (AID 743081).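 Further: compound given together with 17beta-estradiol as the ER stimulus; nearly all actives have a fitted effect of over 45% in size.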 Further: potency means the concentration at half of the fitted maximal effect.
Assay [14] can be described thus: qHTS assay to identify small molecule antagonists of the androgen receptor (AR) signaling pathway - cell viability counter screen (AID 743033; further: nearly all actives have a fitted effect of over 45% in size; further: potency means the concentration at half of the fitted maximal effect).
Assay [15] has as its target Androgen receptor (Homo sapiens) (UniProt P10275). In words: qHTS assay to identify small molecule agonists of the androgen receptor (AR) signaling pathway using the MDA cell line (AID 743040; further: on the % scale 0 is the no-effect control and ±100 the full control effect; nearly all actives have a fitted effect of over 20% in size). The method in brief:
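Testing was done with the MDA-kb2 AR-luc line, a human breast carcinoma stably transfected with MMTV-luciferase containing AR and GR response elements. Cells were exposed 16 h at 37C before ONE-Glo luminescence detection.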

Assay [16] has the same target. In words: qHTS assay to identify small molecule antagonists of the androgen receptor (AR) signaling pathway using the MDA cell line (AID 743042; further: nearly all actives have a fitted effect of over 55% in size; further: potency means the concentration at half of the fitted maximal effect). The method in brief: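 MDA-kb2 breast carcinoma cells carrying MMTV-luciferase (AR/GR responsive) were co-treated with compounds and the agonist R1881 for 16 h at 37C. Inhibition read as ONE-Glo luminescence; CellTiter-Fluor fluorescence measured in parallel for cytotoxicity.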

Assay [17] in a line: qHTS assay for identifying genotoxic compounds that show differential cytotoxicity against isogenic chicken DT40 cell lines with known DNA damage response pathways - Rev3 mutant cell line (AID 743014). Further: nearly all actives have a fitted effect of over 55% in size. Further: potency means the concentration at half of the fitted maximal effect.
In assay [18] the target is Androgen receptor (Homo sapiens) (UniProt P10275). The experiment in a line: qHTS assay to identify small molecule antagonists of the androgen receptor (AR) signaling pathway (AID 743035; active means well fitted inhibition curve with a large enough effect in the signal ratio in the repeat runs, not every such curve was filed as active; inconclusive means weak or mixed curves, or effect the other way; inactive means no such curve, though single readings can be large or run the other way; the % refers to the signal ratio; further: potency means the concentration at half of the fitted maximal effect). An outline of the steps:
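In this cell-based reporter screen, compounds were tested in concentration series against R1881-activated HEK293 cells expressing beta-lactamase under UAS control; after 16 h at 37C, FRET substrate was added and fluorescence read 2 h later.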

Activity calls are given as the source filed them. Unless noted, the call rests on the fitted dose curve; in most records, active means well fitted curve in the direction sought with a large enough effect in the repeat runs; inconclusive means weak or mixed curves; inactive means no such curve, though single readings can be large; an effect the other way counts as inactive or inconclusive.

Chain of Androgen receptor (Homo sapiens) (P10275 whole entry, looked up): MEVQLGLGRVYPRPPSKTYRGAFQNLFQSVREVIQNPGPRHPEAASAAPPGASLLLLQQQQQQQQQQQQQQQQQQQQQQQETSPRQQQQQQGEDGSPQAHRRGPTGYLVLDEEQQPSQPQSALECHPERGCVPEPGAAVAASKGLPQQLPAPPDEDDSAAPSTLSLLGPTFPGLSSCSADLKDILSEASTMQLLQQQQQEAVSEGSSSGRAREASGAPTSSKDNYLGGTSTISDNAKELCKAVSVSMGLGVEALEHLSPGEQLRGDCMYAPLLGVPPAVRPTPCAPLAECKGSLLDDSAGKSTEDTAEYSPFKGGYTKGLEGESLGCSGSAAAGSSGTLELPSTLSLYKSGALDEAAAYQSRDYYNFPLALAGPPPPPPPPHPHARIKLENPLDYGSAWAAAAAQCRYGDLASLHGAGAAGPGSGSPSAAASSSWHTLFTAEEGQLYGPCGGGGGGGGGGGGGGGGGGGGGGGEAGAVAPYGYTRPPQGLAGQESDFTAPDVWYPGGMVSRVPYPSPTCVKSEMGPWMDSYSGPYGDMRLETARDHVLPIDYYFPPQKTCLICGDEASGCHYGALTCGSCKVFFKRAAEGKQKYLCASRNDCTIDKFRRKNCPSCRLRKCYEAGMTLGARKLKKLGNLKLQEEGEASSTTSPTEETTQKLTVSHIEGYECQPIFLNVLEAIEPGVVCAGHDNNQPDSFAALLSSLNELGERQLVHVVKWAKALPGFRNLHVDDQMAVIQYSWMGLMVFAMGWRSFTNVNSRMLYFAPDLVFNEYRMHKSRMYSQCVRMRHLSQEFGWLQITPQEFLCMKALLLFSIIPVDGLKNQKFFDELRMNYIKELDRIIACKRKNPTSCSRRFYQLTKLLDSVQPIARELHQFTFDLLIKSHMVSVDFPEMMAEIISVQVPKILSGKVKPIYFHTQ
Chain of Aromatase (Homo sapiens) (P11511 whole entry, looked up): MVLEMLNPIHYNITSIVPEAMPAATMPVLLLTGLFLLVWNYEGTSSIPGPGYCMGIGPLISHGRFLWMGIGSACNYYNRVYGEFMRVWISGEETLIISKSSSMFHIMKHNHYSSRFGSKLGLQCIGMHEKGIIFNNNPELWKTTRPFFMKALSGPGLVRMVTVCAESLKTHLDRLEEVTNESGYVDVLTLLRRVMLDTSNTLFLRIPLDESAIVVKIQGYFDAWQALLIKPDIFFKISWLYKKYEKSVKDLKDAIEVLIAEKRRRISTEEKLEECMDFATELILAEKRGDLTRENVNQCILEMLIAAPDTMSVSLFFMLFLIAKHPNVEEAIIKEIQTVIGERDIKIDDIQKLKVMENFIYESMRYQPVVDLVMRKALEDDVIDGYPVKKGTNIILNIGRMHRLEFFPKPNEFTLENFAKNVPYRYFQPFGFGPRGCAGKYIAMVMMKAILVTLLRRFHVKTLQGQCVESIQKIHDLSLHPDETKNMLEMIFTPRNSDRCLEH
Chain of Estrogen receptor (Homo sapiens) (P03372 whole entry, looked up): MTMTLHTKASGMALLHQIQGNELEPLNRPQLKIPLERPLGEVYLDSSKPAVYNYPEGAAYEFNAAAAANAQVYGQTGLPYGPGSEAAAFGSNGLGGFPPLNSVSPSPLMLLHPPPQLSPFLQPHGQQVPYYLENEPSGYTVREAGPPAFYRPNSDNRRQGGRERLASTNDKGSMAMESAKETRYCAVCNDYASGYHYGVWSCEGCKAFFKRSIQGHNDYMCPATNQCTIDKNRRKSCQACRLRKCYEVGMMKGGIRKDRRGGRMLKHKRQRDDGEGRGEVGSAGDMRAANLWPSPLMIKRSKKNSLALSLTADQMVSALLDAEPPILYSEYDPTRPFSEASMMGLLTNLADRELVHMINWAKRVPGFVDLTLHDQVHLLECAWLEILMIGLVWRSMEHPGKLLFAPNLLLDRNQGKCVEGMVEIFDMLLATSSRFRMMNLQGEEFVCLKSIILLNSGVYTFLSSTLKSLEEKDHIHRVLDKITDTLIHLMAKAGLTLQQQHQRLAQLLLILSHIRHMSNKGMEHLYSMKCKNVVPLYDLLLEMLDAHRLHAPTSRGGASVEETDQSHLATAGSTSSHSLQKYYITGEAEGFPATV

Regarding `O=C1c2ccccc2Cc2ccccc21`, the Potency result in assay [1], in assay [2], in assay [3], in assay [5], in [6] and in assay [7] was “inactive” in each case. Moreover, in the assay with Aromatase (Homo sapiens), the Potency entry was “inactive”. The Potency in [4] is 5.49 µM (active); in assay [8], 7.75 µM (active).
Regarding `Cc1ccc2oc(CN(Cc3ccccc3)C(=O)Nc3c(F)cc(F)cc3F)c(-c3ccc(Cl)cc3)c2c1`, the Potency result in assay [1], in assay [3], in [4], in [6], in assay [10] and in [7] was “inactive” throughout. In addition, the Potency entry in assay [11], in assay [12] and in [13] was “inactive” in each case. Besides, the Potency is 18.7 µM (active) in assay [2] and 14.9 µM (active) in assay [9]. In assay [8] (at 70.3 µM (top of the series)), the activation was -12.5% (inactive).
For `CC(C)=CCOc1ccc(/C=C/C(=O)c2ccc(OCC=C(C)C)cc2OCC(=O)O)cc1`, the Potency result in assay [1], in assay [2], in assay [14], in assay [15], in assay [3] and in assay [16] was “inactive” each time. In addition, the Potency result (in assay [7]; in assay [11]; in assay [13]; with Aromatase (Homo sapiens)) was “inactive” in each case. Moreover, the Potency in assay [5] is 26.6 µM (active); in assay [10], 16.9 µM [inconclusive] (active). Further, in [8] (at 70.3 µM (top of the series)), the activation is -17.4% (inactive).
Regarding `N/C(=N\N=C\c1ccc(Cl)cc1)N/N=C/c1ccc(Cl)cc1`, the Potency result in [1], in assay [17], in assay [9], in assay [14], in [3] and in assay [6] was “inactive” each time. Besides, the Potency entry (in assay [10]; in [7]; in assay [11]; in assay [12]; in [13]; in the assay with Aromatase (Homo sapiens)) was “inactive” throughout. Further, in assay [5], the Potency was 29.8 µM (active). For the same compound, in assay [8] (at 70.3 µM (top of the series)), the activation is -3.33% (inactive).
Regarding `NNc1nc(-c2ccc(N)cc2)cs1`, the Potency result in assay [1], in assay [14], in [6], in [7] and in assay [11] was “inactive” each time. The Potency in assay [2] was 17.2 µM (active). Moreover, the activation in assay [8] (at 70.3 µM (top of the series)) is -1.53% (inactive).
As to `O=C1C=CC(=O)N1`, the Potency in assay [1] is 31.7 µM (active); in assay [17], 2.5 µM (active); in assay [9], 5.59 µM (active); in assay [14] it was 22.5 µM (active); in assay [3], 55.9 µM (active); in [16] it was 31.4 µM (active). Further, the Potency was 9.95 µM (active) in assay [4], 56.4 µM (active) in assay [7] and 8.86 µM (active) with Aromatase (Homo sapiens). The Potency entry in assay [15] and in assay [11] was “inactive” each time. The activation in assay [8] (at 95 µM (top of the series)) is -8.49% (inactive).
With `O=C(OCC1CO1)C1CCCCC1C(=O)OCC1CO1` (centres undefined), the Potency entry in [1], in assay [14], in assay [15], in [3], in assay [16] and in assay [6] was “inactive” each time. Also, the Potency entry in [7] is “inactive”. For the same compound, the Potency was 0.77 µM (active) in [17], 9.7 µM (active) in assay [9], 54.5 µM (active) in [4] and 27.3 µM (active) in assay [5].
Regarding `O=C(Nc1ccc(Oc2ccc(Cl)cc2)c(Cl)c1)c1cc(I)cc(I)c1O`, the results for the Potency in assay [1], in assay [5] and in assay [7] were 6.01 µM (active), 29.8 µM (active) and 6.01 µM (active), respectively. The Potency result (in [17]; in assay [9]; in [14]; in assay [3]; in assay [13]; with Aromatase (Homo sapiens)) was “inactive” throughout.
With `COc1cc(-c2ccc(N=C=O)c(OC)c2)ccc1N=C=O`, the Potency result in assay [1], in assay [17], in assay [9], in assay [14], in assay [3] and in assay [4] was “inactive” throughout. For the same compound, the Potency result (in assay [5]; in [6]; in assay [7]; in assay [13]; with Aromatase (Homo sapiens)) was “inactive” each time.
`O=[N+]([O-])c1ccccc1Nc1ccccc1`: the Potency result in assay [1], in [17], in assay [9], in [14], in assay [3] and in assay [4] was “inactive” each time. The Potency result in assay [5], in assay [6], in [10], in assay [7], in assay [11] and in assay [12] was “inactive” throughout. In addition, the Potency entry in assay [13] is “inactive”. Besides, in assay [8] (at 70.3 µM (top of the series)), the activation is 4.1% (inactive).
Turning to `CCCCN1C(=O)[C@@H]([C@H](O)C2CCCCC2)NC(=O)C12CCN(Cc1ccc(Oc3ccc(C(=O)O)cc3)cc1)CC2`, the Potency result in assay [1], in assay [3], in assay [10], in assay [7], in assay [11] and in assay [13] was “inactive” in each case. In addition, in the assay with Aromatase (Homo sapiens), the Potency result is “inactive”. For the same compound, the Potency in assay [2] was 61.1 µM (active); in assay [9], 15.4 µM (active); in assay [5], 61.1 µM (active).
With `CC(=O)OCC(C)OC(C)=O` (centres undefined), the Potency entry in assay [1], in [17], in assay [9], in assay [14], in assay [3] and in assay [4] was “inactive” each time. Moreover, the Potency result in [5], in assay [6], in assay [10], in assay [7], in assay [11] and in assay [12] was “inactive” each time. The Potency result (in [13]; with Aromatase (Homo sapiens)) was “inactive” each time. In [8] (at 70.3 µM (top of the series)), the activation is 5.73% (inactive).
`Fc1ccc(C(c2ccc(F)cc2)N2CCN(C/C=C/c3ccccc3)CC2)cc1`: the Potency entry in assay [1], in [3], in assay [7], in assay [11], in assay [12] and in assay [13] was “inactive” each time. In addition, the Potency entry with Aromatase (Homo sapiens) is “inactive”. Moreover, the Potency was 10.6 µM (active) in assay [2] and 11.9 µM (active) in [9]. Moreover, in assay [8] (at 70.3 µM (top of the series)), the activation is -22.9% (inactive).
For the compound `Cc1cccc(S(=O)(=O)O)c1C`, the Potency entry in assay [1], in assay [2], in assay [9], in [3], in assay [4] and in assay [5] was “inactive” each time. In addition, the Potency entry in assay [6], in [10], in assay [7], in [11], in assay [12] and in assay [13] was “inactive” each time. The Potency entry in the assay with Aromatase (Homo sapiens) was “inactive”. Moreover, the activation in [8] (at 70.3 µM (top of the series)) is -6.85% (inactive).
Turning to `CCC(Cl)C(Cl)C(Cl)CC(Cl)C(Cl)C(C)Cl` (centres undefined), the Potency entry in assay [1], in assay [14], in assay [3], in assay [6], in assay [7] and in [13] was “inactive” throughout. For the same compound, the Potency result in the assay with Aromatase (Homo sapiens) was “inactive”. The Potency in assay [17] and in assay [9] was 54.5 µM (active) in each case.
As to `CC(C)CCCCCCCCCCCCCCC(=O)O`, the Potency result in [1], in assay [2], in [9], in assay [3], in assay [4] and in assay [6] was “inactive” in each case. In addition, the Potency result (in [7]; in [13]; with Aromatase (Homo sapiens)) was “inactive” throughout.
In the case of `CCCCCCCCCCCCCC[P+](CCCC)(CCCC)CCCC` (tested in a mixture with another compound), the Potency in assay [1] was 8.76 µM (active); in assay [2] it was 0.388 µM (active); in [14], 0.983 µM (active); in [18], 1.75 µM (active); in assay [3] it was 5.48 µM (active); in assay [16], 3.46 µM (active). In addition, the figures for the Potency (in [4]; in assay [13]; with Aromatase (Homo sapiens)) were 4.35 µM (active), 15.4 µM (active) and 4.35 µM (active), respectively. The Potency result in assay [15] is “inactive”.
